The antibiotic and cytotoxicity screens of Wong et al. (2023)
Hit rate of the full screen: of about 39,000 compounds, about 3,300 (8.5%) were called active. Many of the other results were omitted from the sample, so actives are more common in it than they were.

These compounds were tested on HepG2 (assay: cytotoxicity call (relative viability < 0.9)). Conditions: 10 µM.

| SMILES | cytotoxicity call |
| --- | --- |
| C[C@H](C(=O)N(C)C[C@H]1OCc2ccccc2-c2c(n(C)c3ccccc23)C(=O)N([C@@H](C)CO)C[C@@H]1C)c1ccccc1 | active |
| CN(C)CCNC(=O)[C@H]1CN(Cc2cnn(C)c2)Cc2ccnn2C1 | inactive |
| C[C@@H]1CN([C@@H](C)CO)C(=O)c2cc(NC(=O)CCCCCC(=O)Nc3ccccc3N)ccc2O[C@@H]1CN(C)CC1CCCCC1 | inactive |
| CC(C)CC#Cc1ccc2c(c1)O[C@H](CN(C)C(=O)C1CCOCC1)[C@@H](C)CN([C@H](C)CO)S2(=O)=O | inactive |
| COc1ccc(-c2cc(=O)c3c(O)c(OC)c(OC)c(OC)c3o2)cc1OC | active |
| NC1CCC(N[C@@H]2C[C@H]2c2ccccc2)CC1 (some centres undefined) | inactive |
| C[C@@H]1CCCCO[C@H](CN(C)S(=O)(=O)c2ccccc2)[C@@H](C)CN([C@H](C)CO)C(=O)c2cc(NC(=O)NC3CCCCC3)ccc2O1 | inactive |
| COc1ccc(S(=O)(=O)N(C)C[C@H]2OCCCC[C@H](C)Oc3ccc(NC(=O)Nc4ccc5c(c4)OCO5)cc3C(=O)N([C@H](C)CO)C[C@@H]2C)cc1 | inactive |
| C[C@@H]1CN([C@H](C)CO)C(=O)c2cc(NC(=O)Nc3ccc(C(F)(F)F)cc3)ccc2O[C@H]1CN(C)C(=O)NC1CCCCC1 | inactive |
| CCCNC(=O)Nc1ccc2c(c1)C(=O)N(C)C[C@@H](OC)[C@@H](C)CN(Cc1ccc(-c3ccccn3)cc1)[C@@H](C)CO2 | inactive |
| Cc1noc(C)c1S(=O)(=O)Nc1ccc2c(c1)CC(=O)N([C@@H](C)CO)C[C@@H](C)[C@@H](CN(C)Cc1ccncc1)O2 | inactive |
| O=C(NCc1ccccc1)C1=C[C@H](c2ccc(Br)cc2)C[C@H](OCc2ccc(CO)cc2)O1 | inactive |
| CO[C@@H]1CN(C)C(=O)c2ccc(NC(=O)Nc3ccccc3F)cc2OC[C@H](C)N(Cc2ccccc2C(=O)O)C[C@H]1C | inactive |
| CC(Cn1cnc2c(N)ncnc21)OCP(=O)(O)O (centres undefined) | active |
| CC(C)NC(=O)Nc1cccc2c1O[C@@H](CN(C)Cc1ccc(Oc3ccccc3)cc1)[C@@H](C)CN([C@@H](C)CO)C2=O | inactive |
| C[C@@H]1CN([C@@H](C)CO)C(=O)c2cccc(NS(=O)(=O)c3cccs3)c2O[C@H]1CN(C)Cc1ccc(-c2ccccc2)cc1 | inactive |
| C[C@@H]1CN([C@H](C)CO)C(=O)c2cc(C3=CCCC3)cnc2O[C@H]1CN(C)C(=O)Nc1ccc(C(F)(F)F)cc1 | inactive |
| COCC(=O)Nc1ccc2c(c1)C(=O)N(C)[C@@H]1CC[C@H](CC(=O)N3CCc4ccccc4C3)O[C@H]1CO2 | inactive |
| Cc1ccc(S(=O)(=O)N2C[C@@H](O)COC[C@H]3O[C@@H](CC(=O)NCc4ccc(Cl)c(Cl)c4)CC[C@@H]32)cc1 | inactive |
| C[C@H](CO)N1C[C@H](C)[C@H](CN(C)Cc2ccc3c(c2)OCO3)OCCCC[C@H](C)Oc2ccc(NS(=O)(=O)c3ccccc3)cc2C1=O | inactive |
| C[C@@H]1CN([C@@H](C)CO)C(=O)c2cc(NC(=O)CCC(F)(F)F)ccc2O[C@@H](C)CCCCO[C@H]1CN(C)S(=O)(=O)c1ccc(Cl)cc1 | inactive |

| SMILES | cytotoxicity call |
| --- | --- |
| Cc1ccc(S(=O)(=O)Nc2ccc3c(c2)C(=O)N([C@H](C)CO)C[C@H](C)[C@@H](CN(C)C(=O)NC2CCCCC2)OCCCC[C@@H](C)O3)cc1 | inactive |
| Cc1ccc(S(=O)(=O)N(C)C[C@@H]2Oc3cc(Br)ccc3S(=O)(=O)N([C@@H](C)CO)C[C@H]2C)cc1 | inactive |
| C[C@@H]1CCCCO[C@H](CN(C)Cc2ccc(Cl)c(Cl)c2)[C@H](C)CN([C@@H](C)CO)C(=O)c2cc(NC(=O)c3ccccc3)ccc2O1 | inactive |
| CNC[C@H](O)c1ccc(O)c(O)c1 | inactive |
| COc1ccc(NC(=O)Nc2ccc3c(c2)C(=O)N([C@H](C)CO)C[C@H](C)[C@H](CN(C)Cc2ccc(-c4ccccc4)cc2)O3)cc1 | active |
| C[C@@H]1CN([C@@H](C)CO)C(=O)c2cc(NC(=O)Cc3ccccc3)ccc2O[C@@H]1CN(C)S(=O)(=O)c1cccs1 | inactive |
| COc1ccc(S(=O)(=O)Nc2cccc3c2O[C@H](CN(C)Cc2ccc(Oc4ccccc4)cc2)[C@@H](C)CN([C@@H](C)CO)C3=O)cc1 | inactive |
| C[C@H]1CCCCO[C@H](CN(C)C(=O)CCC(F)(F)F)[C@@H](C)CN([C@@H](C)CO)C(=O)c2cc(NS(=O)(=O)c3ccccc3)ccc2O1 | inactive |
| Cc1noc(C)c1S(=O)(=O)Nc1ccc2c(c1)C(=O)N([C@H](C)CO)C[C@@H](C)[C@@H](CN(C)Cc1ccncc1)O2 | inactive |
| C[C@@H]1CCCCO[C@H](CN(C)Cc2ccncc2)[C@@H](C)CN([C@H](C)CO)C(=O)c2cc(NC(=O)Nc3ccc(C(F)(F)F)cc3)ccc2O1 | inactive |
| Cc1noc(C)c1NC(=O)Nc1ccc2c(c1)C(=O)N([C@@H](C)CO)C[C@@H](C)[C@H](CN(C)Cc1ccc(Cl)c(Cl)c1)OCCCC[C@H](C)O2 | inactive |
| CC(C)C(O)=C1C(=O)OC(c2ccoc2)C2(C)C(O)C(O)C34OC5(C)OC3(C12)C(O)C1(O)C(O)C2(C)CC1(O5)C4(C)C2CC(=O)O (centres undefined) | inactive |
| Cc1ccc(S(=O)(=O)N(C)C[C@@H]2Oc3cc(C#Cc4ccncc4)ccc3S(=O)(=O)N([C@@H](C)CO)C[C@H]2C)cc1 | active |
| CN1CCN(C(=O)C[C@H]2CC[C@@H]3[C@H](COc4ccc(NC(=O)c5ccc(F)c(F)c5)cc4C(=O)N3C)O2)CC1 | inactive |
| C[C@@H]1CN([C@H](C)CO)C(=O)c2cc(C#CC3CCCCC3)cnc2O[C@H]1CN(C)C(=O)c1ccncc1 | inactive |
| C[C@@H]1CN([C@H](C)CO)S(=O)(=O)c2ccc(C3=CCCCC3)cc2O[C@H]1CN(C)Cc1cncnc1 | inactive |
| O=C(C[C@@H]1CC[C@@H]2[C@H](COC[C@@H](O)CN2S(=O)(=O)c2ccccc2)O1)NCCN1CCCCC1 | inactive |
| C[C@@H]1CN([C@H](C)CO)C(=O)c2cc(NC(=O)NC3CCCCC3)ccc2O[C@H]1CN(C)Cc1ccc(Cl)c(Cl)c1 | inactive |
| C[C@H]1CCCCO[C@@H](CN(C)Cc2ccccc2)[C@@H](C)CN([C@@H](C)CO)C(=O)c2cc(NC(=O)Nc3ccc(C(F)(F)F)cc3)ccc2O1 | active |
| COc1ccc(-c2cc(C(F)F)nn2-c2ccc(S(N)(=O)=O)cc2)cc1F | inactive |
| CCS(=O)(=O)Nc1ccc2c(c1)C(=O)N(C)C[C@H](OC)[C@@H](C)CN(CCC(F)(F)F)[C@@H](C)CO2 | inactive |

| SMILES | cytotoxicity call |
| --- | --- |
| Cc1ccc(S(=O)(=O)Nc2ccc3c(c2)C(=O)N([C@@H](C)CO)C[C@H](C)[C@@H](CN(C)C(=O)Nc2cccc4ccccc24)OCCCC[C@H](C)O3)cc1 | inactive |
| C[C@@H]1CN([C@@H](C)CO)C(=O)c2cc(NS(=O)(=O)c3ccc(F)cc3)ccc2O[C@@H](C)CCCCO[C@H]1CN(C)C(=O)C1CCCCC1 | inactive |
| C[C@@H]1CCCCO[C@@H](CN(C)Cc2ccc(C(F)(F)F)cc2)[C@@H](C)CN([C@@H](C)CO)C(=O)c2cc(NC(=O)NC3CCCCC3)ccc2O1 | active |
| COc1ccc(S(=O)(=O)N(C)C[C@@H]2Oc3c(NC(=O)c4cc(C)nn4C)cccc3C(=O)N([C@@H](C)CO)C[C@H]2C)cc1 | inactive |
| C[C@@H]1CCCCO[C@H](CN(C)C(=O)CCC(F)(F)F)[C@H](C)CN([C@@H](C)CO)C(=O)c2cc(NS(=O)(=O)c3ccccc3)ccc2O1 | inactive |
| O=C(C[C@@H]1C[C@@H]2c3cc(NS(=O)(=O)c4ccc(F)cc4)ccc3O[C@@H]2[C@H](CO)O1)NCCc1ccccc1 | inactive |
| C[C@@H]1CCCCO[C@H](CN(C)S(=O)(=O)c2ccc(Cl)cc2)[C@H](C)CN([C@@H](C)CO)C(=O)c2cc(NS(=O)(=O)c3cccs3)ccc2O1 | inactive |
| CC(C)NC(=O)Nc1ccc2c(c1)C(=O)N([C@H](C)CO)C[C@H](C)[C@@H](CN(C)Cc1ccc(C(F)(F)F)cc1)OCCCC[C@H](C)O2 | inactive |
| O=C1O[C@H](c2ccccc2)[C@H](c2ccccc2)N2[C@H]1[C@@H](C(=O)NC[C@@H](O)c1ccccc1)[C@]1(C(=O)Nc3ccc(C#CC4(O)CCCCCC4)cc31)[C@H]2c1ccccc1OCCO | inactive |
| C[C@@H]1CN([C@H](C)CO)C(=O)Cc2cc(NC(=O)NC3CCCCC3)ccc2O[C@@H]1CN(C)Cc1ccc(C(=O)Nc2ccccc2N)cc1 | active |
| Cc1ccc(S(=O)(=O)Nc2ccc3c(c2)C(=O)N([C@@H](C)CO)C[C@H](C)[C@H](CN(C)Cc2ccc(Cl)c(Cl)c2)O3)cc1 | inactive |
| C[C@H](CO)N1C[C@H](C)[C@@H](CN(C)S(=O)(=O)c2cccs2)Oc2ccc(NC(=O)CCCN(C)C)cc2C1=O | inactive |
| C[C@H]1CCCCO[C@H](CN(C)Cc2ccncc2)[C@@H](C)CN([C@@H](C)CO)C(=O)c2cc(NC(=O)Nc3ccc(C(F)(F)F)cc3)ccc2O1 | active |
| C[C@@H]1CN([C@@H](C)CO)C(=O)c2cccc(NS(=O)(=O)c3cccs3)c2O[C@H]1CN(C)S(=O)(=O)c1ccccc1 | inactive |
| C#CC1(O)CCC2C3CCc4cc(OC)ccc4C3CCC21C (centres undefined) | active |
| C[C@H]1CN([C@@H](C)CO)C(=O)c2ccccc2-c2ccccc2CO[C@H]1CN(C)C(=O)Nc1cccc(C(F)(F)F)c1 | inactive |
| CC(C)CN(C(=O)COC(=O)c1c2c(nc3ccccc13)CCC2)c1c(N)n(Cc2ccccc2)c(=O)[nH]c1=O | inactive |
| COc1ccc(CN(C)C[C@H]2OCCCC[C@@H](C)Oc3ccc(NC(=O)NC4CCCCC4)cc3C(=O)N([C@@H](C)CO)C[C@H]2C)cc1 | inactive |
| C[C@@H]1CN([C@H](C)CO)C(=O)c2cccc(NC(=O)Nc3ccc(C(F)(F)F)cc3)c2O[C@H]1CN(C)Cc1ccc(C(F)(F)F)cc1 | active |
| C[C@@H]1CN([C@H](C)CO)C(=O)c2cc(NC(=O)Nc3ccc4c(c3)OCO4)ccc2O[C@@H](C)CCCCO[C@H]1CN(C)S(=O)(=O)c1ccc(Cl)cc1 | active |
